We go through 15 compounds from PubChem BioAssay.

The target in experiment [1] is Cell division control protein 42 homolog (Homo sapiens) (UniProt P60953). The experiment can be described thus: inhibition of fluorescent GTP binding to constitutively active Cdc42 – biochemical, multiplex bead flow cytometry, Bodipy-FL-GTP, dose response (AID 1333;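 active = fitted half-maximal concentration within the tested dose range, moderate curve steepness, a statistically real signal drop, and little compound fluorescence or tag-binding interference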). In general terms: A flow cytometer gives signals particle by particle.
Cell division control protein 42 homolog (Homo sapiens), sequence (P60953 whole entry, looked up): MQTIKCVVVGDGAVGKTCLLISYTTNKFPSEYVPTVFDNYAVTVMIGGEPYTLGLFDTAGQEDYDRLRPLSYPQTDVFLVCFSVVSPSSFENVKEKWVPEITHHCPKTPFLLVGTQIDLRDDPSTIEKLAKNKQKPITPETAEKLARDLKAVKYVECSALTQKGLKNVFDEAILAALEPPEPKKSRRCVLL
Experiment [2] shares this target. As to the kind of experiment: inhibition of fluorescent GTP binding to wildtype Cdc42 – biochemical, multiplex bead flow cytometry, Bodipy-FL-GTP, dose response (AID 1334;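 active = fitted half-maximal concentration within the tested range, moderate curve steepness, significant signal drop, and little compound fluorescence or bead-linkage interference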). The note with it: bead-based flow cytometry, Bodipy-FL-GTP binding to GST-Cdc42; at 100 µM (top of the series) unless noted.
Experiment [3] has as its target GTPase HRas (Homo sapiens) (UniProt P01112). The experiment can be described thus: Ras wt fluorescent GTP loading blockade – biochemical, wildtype, multiplex bead flow cytometry, dose response (AID 1335;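 active = fitted half-maximal concentration within 10 nM to 100 µM, steepness 0.5 to 2, significant signal drop, low assay interference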). Particulars: bead-based flow cytometry, Bodipy-GTP binding to GST-Ras; at 100 µM (top of the series) unless noted.
In experiment [4] the test system is Ras-related protein Rab-7a (dog), GTP binding. The experiment can be described thus: blockers of fluorescent GTP binding to Rab7 – biochemical, wildtype, multiplex bead flow cytometry, dose response (AID 1336).
Experiment [5] concerns the target Ras-related C3 botulinum toxin substrate 1 (Homo sapiens) (UniProt P63000). The experiment can be described thus: inhibition of wildtype Rac1 nucleotide loading – biochemical, multiplex bead flow cytometry, dose response (AID 1340;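 active = dose curve with midpoint inside tested range, moderate steepness, plateau gap beyond fit error, low compound glow and bead-link interference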). Particulars: GST-Rac1 beads, Bodipy-FL-GTP binding; at 100 µM (top of the series) unless noted.
Experiment [6] concerns the target GTPase HRas (Homo sapiens) (UniProt P01112). The experiment can be described thus: blockade of GTP loading onto mutant Ras – biochemical, activated mutant, multiplex bead flow cytometry, dose response (AID 1341;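 active = dose-response curve with midpoint inside the tested range, moderate steepness, significant amplitude and little compound fluorescence or bead-attachment interference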;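 also: GST-tagged constitutively activated Ras mutant immobilized on beads and multiplexed with other GTPases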).

For part of these data: Entries with a potency or affinity are not part of this list. Active and inactive are the calls of the source. Unless noted, no rule for the calls is given here.

GTPase HRas (Homo sapiens), sequence (P01112 whole entry, looked up): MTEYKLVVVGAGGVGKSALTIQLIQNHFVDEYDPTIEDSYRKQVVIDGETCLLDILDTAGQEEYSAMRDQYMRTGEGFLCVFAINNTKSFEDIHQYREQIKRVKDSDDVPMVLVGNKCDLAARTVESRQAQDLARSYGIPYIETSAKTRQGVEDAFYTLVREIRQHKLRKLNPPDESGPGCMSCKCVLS

As to `CCOc1ccccc1CNCc1sc(C(=O)O)cc1C`, the call in experiment [1], in experiment [4] and in experiment [6] was inactive. In experiment [2], the fluorescence, percent of control (lower = inhibition) was 59.6%. Moreover, the GTP binding, percent of control in experiment [3] worked out at 79.1%. Further, the GTP binding signal, raw median fluorescence (lower = inhibition) (MCF (arbitrary fluorescence units)) in experiment [5] worked out at 33.1.

Turning to `COc1ccc(OCc2ccccc2Br)c(C(=O)O)c1`, the compound was classed as inactive in experiment [1], in experiment [4] and in experiment [6]. For the same compound, the fluorescence, percent of control (lower = inhibition) in experiment [2] came out at 53%. In experiment [3], the GTP binding, percent of control amounted to 217%. Further, in experiment [5], the GTP binding signal, raw median fluorescence (lower = inhibition) (MCF (arbitrary fluorescence units)) stood at 49.3.

In the case of `O=C(Cn1cnc2cc([N+](=O)[O-])ccc2c1=O)NCCc1ccc(Cl)cc1`, the call in experiment [1], in experiment [4] and in experiment [6] was inactive. The compound also registered a fluorescence, percent of control (lower = inhibition) in experiment [2] of 36.8%. Further, the GTP binding, percent of control in experiment [3] is 85.2%. In experiment [5], the GTP binding signal, raw median fluorescence (lower = inhibition) (MCF (arbitrary fluorescence units)) is 244.

As for `COc1c(C)cccc1C(=O)NC(=S)Nc1ccc2c(c1)Cc1ccccc1-2`, the compound was classed as inactive in experiment [1], in experiment [4] and in experiment [6]. The fluorescence, percent of control (lower = inhibition) in experiment [2] worked out at 73.4%. The compound further had a GTP binding, percent of control in experiment [3] of 151%. In addition, the GTP binding signal, raw median fluorescence (lower = inhibition) (MCF (arbitrary fluorescence units)) in experiment [5] stood at 144.

As to `COc1cc(/C=N/Nc2ccc(S(N)(=O)=O)cc2)cc(OC)c1OC`, the compound was called inactive in experiment [1], in experiment [4] and in experiment [6]. In experiment [2], this compound registered a fluorescence, percent of control (lower = inhibition) of 31.7%. For the same compound, the GTP binding, percent of control in experiment [3] is 75.4%. In experiment [5], this compound gave a GTP binding signal, raw median fluorescence (lower = inhibition) (MCF (arbitrary fluorescence units)) of 175.

For the compound `Cn1c(=O)n(Cc2ccc(F)cc2)c(=O)c2c1nc1n2CCN1Cc1ccco1`, the result in experiment [1], in experiment [4] and in experiment [6] was inactive. This compound yielded a fluorescence, percent of control (lower = inhibition) in experiment [2] of 31.2%. This compound also showed a GTP binding, percent of control in experiment [3] of 68.1%. In experiment [5], this compound had a GTP binding signal, raw median fluorescence (lower = inhibition) (MCF (arbitrary fluorescence units)) of 164.

`O=C(NNc1nc(-c2ccccc2)c2cc(Br)ccc2n1)c1ccc(S(=O)(=O)N2CCOCC2)cc1`: the outcome in experiment [1], in experiment [4] and in experiment [6] was inactive. Moreover, the fluorescence, percent of control (lower = inhibition) in experiment [2] came out at 40.3%. The compound further returned a GTP binding, percent of control in experiment [3] of 53.5%. For the same compound, the GTP binding signal, raw median fluorescence (lower = inhibition) (MCF (arbitrary fluorescence units)) in experiment [5] was 124.

On to `N#Cc1c2c(c(-c3ccccc3Cl)[nH]c1=S)CCCC2`, for which the outcome in experiment [1], in experiment [4] and in experiment [6] was inactive. The fluorescence, percent of control (lower = inhibition) in experiment [2] turned out to be 28.8%. In addition, the GTP binding, percent of control in experiment [3] was 78.4%. In experiment [5], this compound had a GTP binding signal, raw median fluorescence (lower = inhibition) (MCF (arbitrary fluorescence units)) of 248.

As for `CCOc1cc(/C=C2/NC(=O)NC2=O)cc([N+](=O)[O-])c1O`, the result in experiment [1], in experiment [4] and in experiment [6] was inactive. The same compound registered a fluorescence, percent of control (lower = inhibition) in experiment [2] of 28.3%. Further, the GTP binding, percent of control in experiment [3] was determined as 64.7%. The GTP binding signal, raw median fluorescence (lower = inhibition) (MCF (arbitrary fluorescence units)) in experiment [5] came out at 146.

Turning to `CC(C)NC(=S)N=Nc1c(O)[nH]c2ccc([N+](=O)[O-])cc12`, the result in experiment [1], in experiment [4] and in experiment [6] was inactive. Further, the fluorescence, percent of control (lower = inhibition) in experiment [2] came to 29.1%. The compound further came in with a GTP binding, percent of control in experiment [3] of 67.1%. This compound returned a GTP binding signal, raw median fluorescence (lower = inhibition) (MCF (arbitrary fluorescence units)) in experiment [5] of 128.

For the compound `CCN1/C(=C\C=C2\C(=O)N(c3ccccc3)C(=S)N2C)Sc2ccccc21`, the call in experiment [1], in experiment [4] and in experiment [6] was inactive. The same compound had a fluorescence, percent of control (lower = inhibition) in experiment [2] of 35.1%. Besides, the GTP binding, percent of control in experiment [3] amounted to 73.9%. This compound also registered a GTP binding signal, raw median fluorescence (lower = inhibition) (MCF (arbitrary fluorescence units)) in experiment [5] of 189.

In the case of `COc1ccccc1OCCn1cc(C(=O)O)c2ccc(Cl)cc21`, the compound was classed as inactive in experiment [1], in experiment [4] and in experiment [6]. The compound also came in with a fluorescence, percent of control (lower = inhibition) in experiment [2] of 57%. In experiment [3], this compound displayed a GTP binding, percent of control of 201%. Moreover, in experiment [5], the GTP binding signal, raw median fluorescence (lower = inhibition) (MCF (arbitrary fluorescence units)) amounted to 61.4.

As for `COc1ccc(/C=N/Nc2ncnc3sc4c(c23)CCCC4)cc1O`, the outcome in experiment [1], in experiment [4] and in experiment [6] was inactive. This compound gave a fluorescence, percent of control (lower = inhibition) in experiment [2] of 30.6%. Besides, the GTP binding, percent of control in experiment [3] worked out at 42.8%. This compound also registered a GTP binding signal, raw median fluorescence (lower = inhibition) (MCF (arbitrary fluorescence units)) in experiment [5] of 112.

On to `O=C1c2ccccc2C(=O)N1CCCCN(C(=O)c1cc2ccccc2oc1=O)c1ccc(Cl)cc1`, for which the outcome in experiment [1], in experiment [4] and in experiment [6] was inactive. The fluorescence, percent of control (lower = inhibition) in experiment [2] worked out at 51.3%. For the same compound, in experiment [3], the GTP binding, percent of control is 60.9%. Further, the GTP binding signal, raw median fluorescence (lower = inhibition) (MCF (arbitrary fluorescence units)) in experiment [5] is 210.

For the compound `O=c1c2ccccc2nc2ccc(NCc3cccs3)nn12`, the call in experiment [1], in experiment [4] and in experiment [6] was inactive. This compound came in with a fluorescence, percent of control (lower = inhibition) in experiment [2] of 33.1%. In experiment [3], this compound registered a GTP binding, percent of control of 76.2%. Besides, the GTP binding signal, raw median fluorescence (lower = inhibition) (MCF (arbitrary fluorescence units)) in experiment [5] turned out to be 195.
